Structures are written as SMILES. About 83,000 compounds went through this panel and 20% of them were active in at least one assay; those are over-represented in the sample as a whole.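 Note: values are percent growth. 100 is the growth of untreated cells, values between 100 and 0 indicate rising inhibition; between -100 and 0 indicates cell death.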 Unmarked numbers belong to inactive results. The source made the active and inactive calls. Rule for the calls: active = growth percent below 10; inactive = the rest.

The text below walks through data of PubChem BioAssay (NCI).

What all share (assay): NCI-60 one-dose screen, 48 h (100 = growth as untreated, 0 = no growth, -100 = all killed)
Common to all, as to conditions: 10 µM

For experiment [1], the system named is DU-145 prostate.
Experiment [2] deals with K-562 leukemia.
Experiment [3] deals with MALME-3M melanoma.
Experiment [4] deals with MDA-MB-231 breast.
In experiment [5] the test system is RXF 393 renal.
Experiment [6] concerns SF-268 CNS.
In experiment [7] the test system is SF-295 CNS.
Experiment [8] has as its system SF-539 CNS.
The test system of experiment [9] is UACC-257 melanoma.
In experiment [10] the test system is M14 melanoma.
Experiment [11] has as its system HCT-15 colon.
The subject of experiment [12] is HT29 colon.
Experiment [13] has as its system SNB-75 CNS.
In experiment [14] the test system is SNB-19 CNS.
Experiment [15] relates to U251 CNS.
The subject of experiment [16] is PC-3 prostate.
Experiment [17] has as its system SK-MEL-5 melanoma.
Experiment [18] has as its system UACC-62 melanoma.
Experiment [19] has as its system LOX IMVI melanoma.
Experiment [20] relates to SK-MEL-28 melanoma.

Take `COc1cc2cc(Oc3ccc(NC(=O)Nc4ccc(C(F)(F)F)cc4)cc3)c(C)nc2cc1OC`: the growth in [1] was 71.4%; in [2], 57.1%; in [3], 82.9%; in experiment [4], 80.9%; in [5] it was 6.29% (active); in experiment [6], 79.3%. Also, the growth in experiment [7] was 56%; in experiment [8], 96.9%; in experiment [9], 66.5%; in [10], 95.2%; in experiment [11] it was 75.4%; in experiment [12] it was 44.6%. The growth was 41% in experiment [13]; 93.4% in [14]; 15% in experiment [15]; 48.3% in [16]; 47.4% in experiment [17]; 69.2% in experiment [18]. Moreover, the figures for the growth in [19] and in experiment [20] were 56.4% and 58.4%, respectively.
Turning to `O=[N+]([O-])c1cc(Cl)cc(Cl)c1O`, the growth in [1] was 105%; in experiment [2], 109%; in [3], 97.1%; in experiment [4], 110%; in experiment [5], 104%; in experiment [6], 100%. In addition, the growth in [7] is 97.3%; in [8] it was 89.7%; in [9], 104%; in experiment [10], 96.9%; in [11], 101%; in experiment [12], 97.7%. Further, the growth in experiment [13] was 90.8%; in experiment [14], 103%; in experiment [15] it was 104%; in [16], 103%; in [17], 101%; in [18], 103%. For the same molecule, the values for the growth in experiment [19] and in experiment [20] were 92.6% and 102%, respectively.
Take `CCCc1cn(CC(=O)Nc2nc3ccccc3s2)nn1`: the growth was 117% in [1]; 106% in experiment [2]; 101% in experiment [3]; 98.9% in [4]; 114% in experiment [5]; 98.8% in experiment [6]. Further, the growth in experiment [7] is 104%; in [8], 99.5%; in experiment [9], 106%; in experiment [10] it was 102%; in experiment [11], 108%; in experiment [12] it was 104%. Moreover, the growth in experiment [13] is 101%; in experiment [14], 102%; in [15] it was 97.8%; in experiment [16] it was 96.3%; in experiment [17], 99.5%; in experiment [18], 98.1%. Further, the growth is 96.6% in [19] and 103% in [20].
Turning to `NS(=O)(=O)Oc1ccc2c(ccn2C(=O)C23CC4CC(CC(C4)C2)C3)c1`, the growth in experiment [1] was 116%; in experiment [2], 101%; in experiment [3], 115%; in experiment [4], 102%; in experiment [5], 115%; in experiment [6], 111%. Further, the growth is 97.8% in experiment [7]; 103% in experiment [8]; 102% in experiment [9]; 112% in experiment [10]; 110% in [11]; 102% in [12]. The growth in experiment [13] was 117%; in experiment [14] it was 98.5%; in experiment [15], 99.2%; in experiment [16], 103%; in experiment [17], 95%; in [18] it was 98.8%. Besides, the figures for the growth in experiment [19] and in experiment [20] were 98.8% and 101%, respectively.
On to `C=CCn1c(SCC(=O)Nc2ccc(C(=O)/C=C/c3ccc(OC)cc3)cc2)nnc1-c1ccc(OC)c(OC)c1`, for which the growth in experiment [1] is 97.7%; in [2], 63.6%; in [3], 110%; in experiment [4], 72.3%; in experiment [5], 84.7%; in experiment [6] it was 84.1%. For the same molecule, the growth in experiment [7] was 93.5%; in experiment [8], 102%; in [9], 84.6%; in experiment [10] it was 89.6%; in [11], 83.8%; in experiment [12] it was 89.8%. Moreover, the growth in experiment [13] was 76.4%; in [14], 89%; in [15], 87.4%; in experiment [16] it was 67.2%; in experiment [17], 62.8%; in [18], 75.7%. For the same molecule, the growth in experiment [19] is 86.5%; in experiment [20], 105%.
On to `CCOC(=O)c1cc(C(=O)c2ccc(Cl)cc2)n2ccc(-c3cc[n+](CC(=O)c4ccc(OC)cc4)cc3)cc12`, for which the growth is 30.3% in experiment [1]; -52.9% (active) in experiment [2]; 99.6% in [3]; 70.9% in [4]; 73.6% in experiment [5]; 78.5% in experiment [6]. Moreover, the growth was 106% in experiment [7]; 89.5% in experiment [8]; 101% in experiment [9]; 56.8% in experiment [10]; 75.5% in [11]; -9.81% (active) in experiment [12]. The growth was 93.2% in [13]; 77% in [14]; 13.2% in [15]; 51.5% in experiment [16]; 98.3% in experiment [17]; 107% in [18]. Besides, the growth is 12.9% in experiment [19] and 99.6% in [20].
For `COc1cc(-c2nn(-c3ccc(NC(=O)NCCCNC(=O)c4ccccc4)cc3)cc2-c2ccncc2)ccc1Cl`, the growth was 20.6% in experiment [1]; 12.4% in experiment [2]; 47.3% in experiment [3]; 19.1% in experiment [4]; 25.2% in experiment [5]; 37.6% in experiment [6]. Moreover, the growth is 0.436% (active) in experiment [7]; -10.5% (active) in experiment [8]; 63.3% in [9]; 12.2% in experiment [10]; 20.3% in experiment [11]; 3.51% (active) in experiment [12]. The growth was 25% in experiment [13]; 55.8% in [14]; 14.9% in experiment [15]; 19.4% in experiment [16]; -43.5% (active) in [17]; 51.7% in [18]. For the same molecule, the results for the growth in experiment [19] and in experiment [20] were 15.1% and 52.1%, respectively.
For `O=C1c2ccccc2C(=O)c2c1ccc1c(=O)n(-c3ccccc3C(F)(F)F)nnc21`, the growth in experiment [1] is 47.7%; in [2], 15.2%; in [3], -51.3% (active); in experiment [4] it was 3.26% (active); in experiment [5], 28.9%; in experiment [6], 43.2%. Besides, the growth was 52.5% in [7]; -27.2% (active) in experiment [8]; -23.6% (active) in experiment [9]; 5.14% (active) in experiment [10]; 3.36% (active) in [11]; 31.5% in experiment [12]. Also, the growth in experiment [13] was 34.6%; in experiment [14] it was 18.2%; in [15], 17.7%; in [16], 12.9%; in [17], -94.3% (active); in [18], -34.8% (active). Also, the growth was -5.7% (active) in [19] and 63.5% in experiment [20].
Consider `NS(=O)(=O)Oc1ccc(-c2ccc3sccc3c2)cc1`, for which the growth in experiment [1] is 104%; in [2] it was 96.9%; in experiment [3] it was 106%; in [4] it was 90%; in experiment [5] it was 100%; in experiment [6], 102%. Also, the growth in experiment [7] was 97.2%; in experiment [8], 98.9%; in experiment [9] it was 104%; in experiment [10], 100%; in experiment [11] it was 103%; in experiment [12], 107%. Further, the growth in experiment [13] was 97.3%; in experiment [14], 101%; in [15] it was 88.8%; in [16] it was 96.5%; in [17] it was 95.9%; in experiment [18] it was 61.6%. The growth in [19] was 95.2%; in experiment [20] it was 97.6%.
As for `CC1(C)N=C(N)N=C(N)N1c1cccc(C#N)c1`, the growth in experiment [1] is 46.7%; in experiment [2] it was 20.7%; in experiment [3] it was 70.7%; in [4] it was 78.4%; in experiment [5] it was 50.7%; in [6] it was 29.8%. Besides, the growth in experiment [7] is 35.3%; in experiment [8], 46.2%; in [9], 73.3%; in experiment [10], 40%; in experiment [11] it was 33%; in experiment [12], 35.9%. Moreover, the growth in experiment [13] is 77.4%; in experiment [14], 66.8%; in [15] it was 28.5%; in [16], 43.1%; in [17], 52.4%; in [18] it was 54.1%. Further, the growth is 21% in experiment [19] and 95% in [20].
For `COc1cccc2ccc(CC(O)(c3ccccc3)c3ccccc3)nc12`, the growth in experiment [1] is 98.1%; in experiment [2], 91.9%; in experiment [3], 101%; in experiment [4] it was 85%; in experiment [5] it was 108%; in experiment [6], 93.7%. Also, the growth is 86.4% in experiment [7]; 103% in experiment [8]; 95.5% in experiment [9]; 94.3% in [10]; 54.7% in experiment [11]; 91.8% in experiment [12]. The growth in [13] was 74.6%; in [14], 96.6%; in experiment [15] it was 97%; in experiment [16] it was 79%; in [17], 87%; in experiment [18], 86.2%. In addition, the growth in [19] is 92.4%; in experiment [20] it was 106%.
Consider `CNS(=O)(=O)Oc1ccc(-c2ccc3occc3c2)cc1`, for which the growth in experiment [1] was 109%; in [2] it was 89.1%; in experiment [3] it was 116%; in experiment [4], 100%; in experiment [5] it was 122%; in [6] it was 102%. The growth in experiment [7] is 92.9%; in experiment [8] it was 98.1%; in experiment [9], 107%; in experiment [10] it was 113%; in experiment [11], 92.8%; in experiment [12], 99.1%. The growth in [13] was 106%; in experiment [14], 101%; in experiment [15], 94.1%; in [16], 90.6%; in experiment [17] it was 101%; in [18] it was 87.3%. Further, the growth was 96.4% in [19] and 94.4% in [20].
`O=C(NCCCNS(=O)(=O)c1ccc(Cl)cc1)Nc1ccc(-n2cc(-c3ccncc3)c(-c3ccc(Cl)c(O)c3)n2)cc1`: the growth was 46.6% in experiment [1]; 10.1% in experiment [2]; 37.6% in experiment [3]; -19.3% (active) in experiment [4]; 18.9% in experiment [5]; 49.1% in experiment [6]. For the same molecule, the growth in [7] is 2.43% (active); in [8], 47.9%; in experiment [9] it was 33.7%; in experiment [10] it was 18.1%; in experiment [11], 36.1%; in experiment [12], 0.25% (active). The growth in experiment [13] was 61.7%; in [14], 51.1%; in [15] it was 37.6%; in experiment [16], 17.3%; in [17], 2.07% (active); in [18], 42.8%. For the same molecule, the values for the growth in experiment [19] and in experiment [20] were 24.1% and 40.7%, respectively.
